Measured values: PubChem BioAssay (Tox21)
“And” between values parts separate entries of the source, which are not always exact repeats. Equal values may be shown once. A number with no mark means an inactive call. The source made the active and inactive calls. The call rests on the fitted dose curve; in most records, active means well fitted activation curve with a large enough effect in the repeat runs; inconclusive means weak or mixed curves; inactive means flat fitted curve, though single readings scatter.

What follows are compounds tested against KiSS-1 receptor (Homo sapiens) (UniProt Q969F8) (assay: Human kisspeptin (KISS1R) small molecule agonists, calcium flux assay in KISS1R-HEK293 cells (AID 1920064)). Details: KISS1R-HEK293, calcium flux fluorescence, agonist; series mostly up to 76.8 µM; activation: at the top concentration.
Text: National Center for Advancing Translational Sciences [NCATS]
Division of Preclinical Innovation [DPI]
U.S. Environmental Protection Agency [EPA]
National Institutes of Environmental Health Sciences [NIEHS]
National Toxicology Program [NTP]
U.S. Food and Drug Administration [FDA]
Kisspeptin and its receptor KISS1R play key roles in mammalian reproduction due to their involvement in the onset of puberty and control of the hypothalamic-pituitary-gonadal axis such as regulates GnRH release from the hypothalamus. The kisspeptin/KISS1R system also plays a direct role in peripheral organs (including the ovary, testis, uterus, and placenta) and is implicated in reproductive diseases such as miscarriage and polycystic ovary syndrome (PCOS). Abnormal KISS1R activity is associated with abnormal puberty, infertility, endometriosis, and hormone-dependent tumors. The KISS1 receptor (KISS1R, also called GPR54), a G-protein-coupled receptor (GPCR), acts (through phospholipase C) to increase intracellular inositol trisphosphate and then release intracellular calcium stores. Cell-based KISS1R-HEK293 assay is using HEK293 cells that have been genetically engineered to express the human KISS1R, which activity can be measured by calcium signaling. A compound/drug can activate (agonist) KISS1R that can be monitored by levels of intracellular calcium.
KISS1R-HEK293 cells developed by Codex Corp contain human KISS1R gene, which was stably integrated into HEK 293 cells. The compound activation can be detected by fluorescence intensity via calcium flux assay. This cell line has been used to screen the Tox21 10K compound library to identify agonists of KISS1R.
KISS1R-Hek293 cells were dispensed at 1500 cells/4uL/well in 1536-well black wall/clear bottom plates using a multidrop dispenser. After the assay plates were incubated at a 37 C/5% CO2 incubator for 18 hours, 4 microL of Calcium Dye Solution was added to each well. The plates were incubated at 37 C for 1 hour. And then 23 nL of compounds dissolved in DMSO, positive controls, or DMSO only was transferred to the assay plate by a pin tool station. The fluorescence intensity in the plates was measured using FDSS 7000EX kinetic plate reader with a filter set of Ex/Em=480/540 for 3 min at 1 sec intervals. Each test compound was measured at 15 concentrations and in triplicates.
On the % scale 0 is the no-effect control and ±100 the full control effect; potency means the concentration at half of the fitted maximal effect.

KiSS-1 receptor (Homo sapiens), sequence (Q969F8 whole entry, looked up): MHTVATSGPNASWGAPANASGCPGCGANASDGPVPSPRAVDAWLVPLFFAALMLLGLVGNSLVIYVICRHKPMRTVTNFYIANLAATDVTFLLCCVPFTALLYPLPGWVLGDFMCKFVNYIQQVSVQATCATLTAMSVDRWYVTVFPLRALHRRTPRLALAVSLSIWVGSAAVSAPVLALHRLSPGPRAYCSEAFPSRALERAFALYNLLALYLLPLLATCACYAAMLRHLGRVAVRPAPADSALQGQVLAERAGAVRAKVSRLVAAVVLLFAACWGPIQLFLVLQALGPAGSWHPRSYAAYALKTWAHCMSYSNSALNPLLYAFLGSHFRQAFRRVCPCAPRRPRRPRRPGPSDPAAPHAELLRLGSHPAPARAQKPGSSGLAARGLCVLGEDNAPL

Row | Structure (SMILES) | activation | Potency
1 | c1ccc2occc2c1 | 6.52% | 
2 | CC(C)=CCCC(C)CCOC=O (stereo not given) | -1.81% | 
3 | CC(C)COCC(CN(Cc1ccccc1)c1ccccc1)N1CCCC1 (stereo not given) | 9.24% [at 35.3 µM] | 
4 | Fc1ccc(C(c2ccc(F)cc2)N2CCN(C/C=C/c3ccccc3)CC2)cc1 | 0.103% [at 35.3 µM] | 
5 | Cc1ccc2nc(-c3ccc(N)cc3)sc2c1S(=O)(=O)O | 0.101% [at 35.3 µM] | 
6 | CCCCCCCCCCCCCBr | 0.519% | 
7 | CCCCC(CC)COC(=O)COc1cc(Cl)c(Cl)cc1Cl (stereo not given) | 2.44% | 
8 | COC(C(=O)O)c1ccccc1 (stereo not given) | 2.64% | 
9 | O=S(c1cc(Cl)cc(Cl)c1O)c1cc(Cl)cc(Cl)c1O | -1.38% [at 35.3 µM] | 
10 | O=C(c1ccc(O)c(O)c1)c1ccc(O)cc1O | 2.67% | 
11 | OCCN1CCOCC1 | -1.34% | 
12 | CCCCOC(=O)CCC(C)=O | -2.14% | 
13 | CCCCCCCCCCCCSC#N | 0.784% | 
14 | O=C(OCCc1ccccc1)c1ccccc1 | -2.22% | 
15 | CCCCCCCCC(CCCCCC)C(=O)O (stereo not given) | 3.09% | 
16 | COC(=O)c1cc(Cl)cc(Cl)c1 | 4.26% | 
17 | NNC(=O)CCCCC(=O)NN | 2.96% | 
18 | C=C[Si](OCC)(OCC)OCC | -4.74% | 
19 | CS(=O)(=O)CCNCc1ccc(-c2ccc3ncnc(Nc4ccc(OCc5cccc(F)c5)c(Cl)c4)c3c2)o1 | 0.0277% [at 35.3 µM] | 
20 | CC(=O)Oc1ccc(C(=C2CCCCC2)c2ccc(OC(C)=O)cc2)cc1 | -1.45% [at 35.3 µM] | 

Row | Structure (SMILES) | activation | Potency
21 | Cc1cccc(C)c1NC(=O)CN(CC(=O)O)CC(=O)O | 0.0261% [at 35.3 µM] | 
22 | C=CCOCC(O)CCl (stereo not given) | -2.06% | 
23 | COC(=O)c1ccccc1OC | -0.924% | 
24 | CC(=O)[C@]1(O)Cc2c(O)c3c(c(O)c2[C@@H](O[C@H]2C[C@H](N)[C@H](O)[C@H](C)O2)C1)C(=O)c1ccccc1C3=O | 33.4% [at 35.3 µM] | 
25 | CCO[Si](CCCS)(OCC)OCC | 1.26% | 
26 | Nc1ccc2cc3ccc(N)cc3nc2c1 |  | 49 µM (active) and 23.9 µM (active)
27 | COc1ccc2c(c1)c(CC(=O)OC/C=C(\C)CC/C=C(\C)CCC=C(C)C)c(C)n2C(=O)c1ccc(Cl)cc1 | -0.474% [at 35.3 µM] | 
28 | CC[C@H]1CC[C@H](NCc2cc3c(cc2OC)[C@H]2C[C@H]2C(=O)N3C)[C@H](c2ccccc2)N1 | 1.92% | 
29 | Cc1ccc2ccc3cccc4ccc1c2c34 | 13.1% | 
30 | Cc1ccc(N=Nc2c(O)c(C(=O)O)cc3ccccc23)c(S(=O)(=O)O)c1 | 1.64% [at 35.3 µM] | 
31 | O=C(O)COCCN1CCN(C(c2ccccc2)c2ccc(Cl)cc2)CC1 (stereo not given) |  | inactive
32 | NC(N)=NS(=O)(=O)c1ccc(N)cc1 | 0.231% [at 35.3 µM] | 
33 | CC(NCCC(c1ccccc1)c1ccccc1)c1ccccc1 (stereo not given) | 3% [at 35.3 µM] | 
34 | CC(C)OC(=O)CCC(=O)OC(C)C | -1.22% | 
35 | CN1CCN2c3ccccc3Cc3ccccc3C2C1 (stereo not given) | 5.3% [at 35.3 µM] | 
36 | CC(C)(CO)[C@@H](O)C(=O)NCCCO | -1.37% [at 35.3 µM] | 
37 | CCOc1ccc2nc(N)sc2c1 | 0.717% | 
38 | CCN(Cc1ccccc1)c1ccccc1 | 0.0722% | 
39 | COc1ccc(S(=O)(=O)N2C(=O)[C@@](c3ccccc3OC)(N3C[C@H](O)C[C@H]3C(=O)N(C)C)c3cc(Cl)ccc32)c(OC)c1 | 6.64% | 
40 | CC(=O)Oc1ccc2c(c1)CC[C@@H]1[C@@H]2CC[C@]2(C)[C@@H](O)CC[C@@H]12 | 3.41% [at 35.3 µM] | 
